Measured values reported in PubChem BioAssay AID1159580 (chemical genetic matrix, 2015).
Screen size: about 5,500 compounds; about 2,000 (36%) were called active. Not shown: some 18% with an inconclusive outcome. Rule as the data show it: active = normalized growth mostly below about 0.91 (no sharp cut-off); inconclusive = no clear call, values can overlap the other calls; inactive = mostly above about 0.92. The list shows a part of the results.

Experiment: chemical genetic growth profiling, strain panel (AID 1159580);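 also: tested at 20 µM; growth read once vehicle control cultures reached saturation at 30 °C; 1 = growth at the plate median or of vehicle wells; lower values mean less growth of the strain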
Conditions: S. cerevisiae deletion strains, growth OD
[1] = locus YAL040C, strain CLN3, hits give low values
[2] = locus YDR363W, strain ESC2, hits give low values
[3] = locus YER002W, strain NOP16, hits give low values
[4] = locus YGR229C, strain SMI1, hits give low values
[5] = locus YNL153C, strain GIM3, hits give low values
[6] = locus YNL175C, strain NOP13, hits give low values
[7] = locus YNL197C, strain WHI3, hits give low values
[8] = locus YNL224C, strain SQS1, hits give low values
[9] = locus YOR083W, strain WHI5 (second series), hits give low values

Measured: normalized growth

CCCCC/C=C\C/C=C\C/C=C\C/C=C\CCCC(=O)NCC(=O)O
inactive: [1] 1.02 | locus YDR150W, strain NUM1, hits give low values 1.03 | [2] 1.02 | [3] 1.02 | locus YGR078C, strain PAC10, hits give low values 0.985 | [4] 0.963 | [5] 1.07 | [6] 0.941 | [7] 1.01 | [8] 0.979 | [9] 0.962

CCCCCCC/C=C\CCCCCCCCC(=O)O
inactive: [1] 1.01 | locus YCL061C, strain MRC1 (second series), hits give low values 1.01 | [2] 1.02 | [3] 1.03 | [4] 1.01 | locus YMR307W, strain GAS1, hits give low values 1.01 | [5] 0.946 | [6] 0.996 | [7] 1.01 | [8] 1.01 | [9] 1.01
